For two compounds, AC50 and outcome results are on record in PubChem BioAssay (EPA / NIEHS).

Assay [1] in a line: CCTE_Deisenroth_H295R-HTRF_384WELL_ESTRADIOL: CCTE's H295R-HTRF Assay Evaluation of Estradiol Concentration, Deisenroth Lab (AID 2284361; active = hit-call score of the fitted dose curve at least 0.9, where 1 is the maximum; inactive = score below 0.9). As to conditions: actives raise or lower the signal. In a few lines: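 Estradiol secreted into medium by H295R adrenocortical cells, quantified by HTRF after 48 h dosing over a nine-point 0.001 - 100 uM final range; gain or loss versus DMSO. Parallel ATP-luminescence viability readout; n=5 experiments.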

Assay [2] is described as follows: CCTE_Deisenroth_H295R-HTRF_384WELL_TESTOSTERONE: CCTE's H295R-HTRF Assay Evaluation of Testosterone Concentration, Deisenroth Lab (AID 2284373; active = hit-call score of the fitted dose curve at least 0.9, where 1 is the maximum; inactive = score below 0.9). The following applies: actives raise or lower the signal. In a few lines: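 Secreted testosterone was quantified by HTRF immunoassay of medium from human adrenocortical H295R cells after 48 h chemical exposure at 0.001–100 uM final. Gain or loss was fitted against DMSO. ATP-based viability was read on matched wells, five experimental replicates.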
(TR-FRET usually uses a lanthanide donor and a delayed reading to cut background.)

Assay [3] in a line: CCTE_Deisenroth_H295R-HTRF_384WELL_CTOX: Cytotoxicity Assessment in CCTE's H295R-HTRF Assay, Deisenroth Lab (AID 2284380). In a few lines: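 Luminescent ATP viability readout (CellTiter-Glo 2.0), multiplexed on plates used for hormone sampling, after 48 h chemical exposure. Human H295R cells; final concentrations 0.001–100 uM in nine steps, technical triplicates, five experiments; DMSO baseline.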

Assay [4] deals with Estrogen receptor (Homo sapiens) (UniProt P03372). The assay can be described thus: CCTE_Deisenroth_AIME_96WELL_LUC_Active: CCTE's 96-well Estrogen Receptor Transactivation Assay with AIME metabolic competence (ERTA luciferase; metabolism positive), Deisenroth Lab (AID 2284023). In a few lines:
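Metabolism-positive mode: induced rat hepatic S9 in alginate microspheres conditions test solutions (0.002 - 200 uM, 10 points) for 2 hours. VM7Luc4E2 ER luciferase reporter cells then exposed 24 h; positive-direction fit against 17beta-estradiol, n=4 typical.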

Assay [5] has the same target. The assay is described as follows: CCTE_Deisenroth_AIME_96WELL_LUC_Inactive: CCTE's 96-well Estrogen Receptor Transactivation Assay without AIME metabolic competence (ERTA luciferase; metabolism negative), Deisenroth Lab (AID 2284025). In a few lines: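 Metabolism-negative arm: chemicals (0.002–200 uM, 10 points) incubated 2 h with alginate-water microspheres, then medium moved onto VM7Luc4E2 cells for 24 h luciferase read-out. Positive direction vs 17beta-estradiol; n≥4 experiments.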

The nature of assay [6]: CCTE_Deisenroth_AIME_96WELL_CTox_Active: Cytotoxicity Assessment (CTOX) in CCTE's 96-well Estrogen Receptor Transactivation Assay with AIME metabolic competence (metabolism positive), Deisenroth Lab (AID 2284028). In a few lines:
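Cytotoxicity in VM7Luc4E2 breast cells after 24 h exposure to medium from a 2 h metabolic pre-incubation with induced rat hepatic S9 in alginate microspheres; fluorescent live-cell protease readout, 10-point series 0.002–200 uM, n=4.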

Assay [7] can be described thus: CCTE_Deisenroth_AIME_96WELL_CTox_Inactive: Cytotoxicity Assessment (CTOX) in CCTE's 96-well Estrogen Receptor Transactivation Assay without AIME metabolic competence (metabolism negative), Deisenroth Lab (AID 2284029). In a few lines: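 Metabolism-negative mode: alginate-water lids without rat S9, 2 h pre-incubation of 10-point series (0.002 - 200 uM). Conditioned medium on VM7Luc4E2 cells 24 h; loss of fluorescent live-cell protease signal marks cytotoxicity.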

Records with an inconclusive call do not appear. The source made the active and inactive calls. Rule for the calls, unless noted: active = hit-call score of the fitted dose curve at least 0.9, where 1 is the maximum; inconclusive = response in the unintended direction; inactive = score below 0.9.

Estrogen receptor (Homo sapiens), sequence (P03372 whole entry, looked up): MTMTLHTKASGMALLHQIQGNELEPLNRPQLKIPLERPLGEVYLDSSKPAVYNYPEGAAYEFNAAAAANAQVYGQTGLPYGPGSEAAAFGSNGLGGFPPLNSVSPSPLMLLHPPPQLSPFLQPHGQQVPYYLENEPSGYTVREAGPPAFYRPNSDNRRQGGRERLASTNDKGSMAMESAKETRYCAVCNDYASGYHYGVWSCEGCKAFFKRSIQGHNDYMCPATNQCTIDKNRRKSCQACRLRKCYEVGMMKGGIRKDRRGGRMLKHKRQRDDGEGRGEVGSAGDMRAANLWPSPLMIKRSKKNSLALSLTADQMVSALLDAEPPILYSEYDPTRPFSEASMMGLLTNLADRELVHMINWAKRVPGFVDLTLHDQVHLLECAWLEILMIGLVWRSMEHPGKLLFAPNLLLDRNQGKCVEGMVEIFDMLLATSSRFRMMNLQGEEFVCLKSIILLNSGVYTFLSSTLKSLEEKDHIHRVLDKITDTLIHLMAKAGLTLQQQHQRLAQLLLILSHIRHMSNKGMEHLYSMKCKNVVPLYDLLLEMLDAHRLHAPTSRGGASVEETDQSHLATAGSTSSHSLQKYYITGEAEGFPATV

For orientation: AC50 means the midpoint of the concentration-response curve, whichever way the signal moves. In the case of `Clc1ccc(COC(Cn2ccnc2)c2ccc(Cl)cc2Cl)cc1` (configuration not stated), the AC50 in assay [1] was 0.703 µM (active); in assay [2], 0.327 µM (active). The call in assay [3] was inactive.

For `Oc1ccccc1Cc1ccccc1`, the half-maximal activity concentration (AC50) was 27.7 µM (active) in assay [4], 27.7 µM (active) in assay [5], 162 µM (active) in assay [6] and 175 µM (active) in assay [7].
